# Test results from PubChem BioAssay (NCATS).
# Records with an inconclusive call do not appear. Activity calls are given as the source filed them. Unless noted, calls come from the whole dose curve; as a rule, active = well fitted curve in the direction sought with a large enough effect; inconclusive = small, poorly fitted or top-dose-only effect, or another doubt; inactive = no such curve, though single readings can be large; an effect the other way counts as inactive or inconclusive.
# How the values were obtained:
# [1] = P-glycoprotein substrates identified in KB-8-5-11 adenocarcinoma cell line, qHTS therapeutic library screen (AID 1346987); note: nearly all actives have a fitted effect of over 65% in size
# Procedure, shortened: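 In this qHTS, P-gp-rich KB-8-5-11 cells received library compounds across a concentration range. Viability was quantified by luminescence after 72 h at 37 degree C.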
# [2] = test system: HaCat; assay: Cytotoxic Profiling of Annotated Libraries Using Quantitative High-Throughput Screening (AID 1296008); details: Five cell lines viability, CellTiter-Glo ATP luminescence, 48-72 h; max response: stronger effect = lower value; note: nearly all actives have a fitted effect of over 60% in size; for max response: % is set by controls: 0 for no effect and ±100 for the full control effect
# Procedure, shortened: (§1)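 Cells exposed to compounds for 48 or 72 hr at 37 degrees Celsius. Viability read as ATP-coupled luminescence with CellTiter-Glo after 10 min at room temperature.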
# [3] = test system: CAOV3; assay: Primary qHTS to identify gynecologic anti-cancer compounds using libraries of approved drugs and bioactive compounds (AID 1345084); details: Gynecologic cancer cell panel viability, ATPlite luminescence, 48 h; series mostly up to 57.5 µM; note: nearly all actives have a fitted effect of over 55% in size
# Procedure, shortened: (§2)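 Cell viability after 48 h drug treatment, ATPlite luminescence readout; five doses.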
# [4] = test system: SKOV3; assay: as above; details: Gynecologic cancer cell panel viability, ATPlite luminescence, 48 h; series mostly up to 57.5 µM
# Procedure, shortened: as §2
# [5] = test system: Zika virus NS2B-NS3 protease (unlinked complex); assay: Primary screen GU Rhodamine qHTS for Zika virus inhibitors: Unlinked NS2B-NS3 protease assay (AID 1347159); note: nearly all actives have a fitted effect of over 60% in size; for activity change, negative = inhibition: % is set by controls: 0 for no effect and ±100 for the full control effect
# Procedure, shortened: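 Percent inhibition came from the 15-min rise in Rhodamine110 fluorescence (1.5 microM substrate, ~15% conversion), normalized to no-inhibitor and no-enzyme wells and Hill-fitted. Unlinked protease, 25 nM, pH 8.0 Tris buffer; compounds up to 114 microM, 15-min preincubation.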
# [6] = qHTS to identify inhibitors of the type 1 interferon - major histocompatibility complex class I in skeletal muscle: primary screen against the NCATS Mechanism Interrogation Plate v5.0 (MIPE) Libary (AID 1347411); note: nearly all actives have a fitted effect of over 65% in size;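 for activity change, negative = inhibition: plate controls were vehicle for no effect and reference inhibitor for full effect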
# Procedure, shortened: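 HLA-B HiBit myoblasts, dexamethasone-free medium + 4 ng/ml IFN-b, 24 h compound, 11-pt 1:3 from 46 uM final. Readout: Nano-Glo HiBiT lytic luminescence after 10 min lysis, RT.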
# [7] = molecular target: Cytochrome P450 2D6 (Homo sapiens) (UniProt P10635); assay: Cytochrome P450 family 2 subfamily D member 6 (CYP2D6) small molecule antagonists: luciferase biochemical (cell-free) qHTS assay (AID 1645840; active = well fitted curve in the direction sought with a large enough effect in the repeat runs; an effect the other way counts as inactive or inconclusive; note: nearly all actives have a fitted effect of over 55% in size; for activity change, negative = inhibition: % is set by controls: 0 for no effect and ±100 for the full control effect)
# Procedure, shortened: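 P450-Glo CYP2D6 system: proluciferin substrate converted by enzyme to luciferin, read by luminescence proportional to activity. Enzyme-substrate mix with compound 10 min at room temperature, then NADPH regeneration 1 h before detection reagent.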
# [8] = test system: PA-1; assay: Primary qHTS to identify gynecologic anti-cancer compounds using libraries of approved drugs and bioactive compounds (AID 1345084); details: Gynecologic cancer cell panel viability, ATPlite luminescence, 48 h; series mostly up to 57.5 µM; note: nearly all actives have a fitted effect of over 55% in size
# Procedure, shortened: as §2
# [9] = Confirmatory screen NINDS Rhodamine qHTS for Zika virus inhibitors (AID 1347161); note: nearly all actives have a fitted effect of over 60% in size
# Procedure, shortened: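 Each compound, titrated, sat 15 min with 25 nM linked protease before 1.5 microM Rhodamine110 substrate went in. Fluorescence gain over the next 15 min, in pH 8.0 Tris with Tween 20, gave Hill-fitted curves.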
# [10] = Tertiary RLuc qRT-PCR qHTS assay for Zika virus inhibitors (AID 1347169); note: nearly all actives have a fitted effect of over 55% in size
# Procedure, shortened: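 Orthogonal cell-based readout: luminescence measured 1-1.5 hrs after adding live-cell Renilla substrate to Vero cells that had been infected with ZIKV-RLuc (MOI 1-2) post-compound, incubated 48-72 hrs at 37 degrees C.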
# [11] = molecular target: Catechol O-methyltransferase (Homo sapiens) (UniProt P21964); assay: Confirmatory Screen for Target Class Profiling of Small Molecule Inhibitors of Methyltransferases (AID 1745852; calls by dose curve); details: MTase-Glo luminescence, SAH detection, recombinant enzyme; measured here: COMT max response; stronger effect = lower value
# [12] = molecular target: Guanidinoacetate N-methyltransferase (Homo sapiens) (UniProt Q14353); assay: as above; details: activity change, negative = inhibition: at 57.3 µM (top of the series) unless noted
# [13] = molecular target: Nicotinamide N-methyltransferase (Homo sapiens) (UniProt P40261); assay: as above; details: MTase-Glo luminescence, SAH detection, recombinant enzyme; measured here: NNMT max response; stronger effect = lower value
# [14] = molecular target: Phenylethanolamine N-methyltransferase (Homo sapiens) (UniProt P11086); assay: as above; details: MTase-Glo luminescence, SAH detection, recombinant enzyme; measured here: PNMT max response; stronger effect = lower value
# [15] = test system: NIH3T3; assay: Cytotoxic Profiling of Annotated Libraries Using Quantitative High-Throughput Screening (AID 1296008); details: Five cell lines viability, CellTiter-Glo ATP luminescence, 48-72 h; max response: stronger effect = lower value; note: nearly all actives have a fitted effect of over 60% in size; for max response: % is set by controls: 0 for no effect and ±100 for the full control effect
# Procedure, shortened: as §1
# [16] = molecular target: Cytochrome P450 2C9 (Homo sapiens) (UniProt P11712); assay: Cytochrome P450 family 2 subfamily C member 9 (CYP2C9) small molecule antagonists: luciferase biochemical (cell-free) qHTS assay (AID 1645842; active = well fitted curve in the direction sought with a large enough effect in the repeat runs; an effect the other way counts as inactive or inconclusive; note: nearly all actives have a fitted effect of over 55% in size)
# Procedure, shortened: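 P450-Glo CYP2C9 system: proluciferin substrate with enzyme in mix containing 0.4% BSA, 10 min at room temperature, then NADPH regeneration solution added and incubated 1 h at 37C. Detection reagent stopped reaction; luminescence read after 20 min as RLU.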
# [17] = qHTS assay to identify inhibitors of the type 1 interferon - major histocompatibility complex class I in skeletal muscle: Counter screen cell viability and HiBit confirmation (AID 1347412); details: iHSKM muscle cells + IFN-b, HiBiT or CellTiter-Glo, 24 h; for activity change, negative = inhibition: at 45.9 µM (top of the series); for all read-outs here: nearly all actives have a fitted effect of over 60% in size
# Procedure, shortened: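 After 24 h with human IFN-beta (4 ng/ml) and compound titrations (top 46 uM final, 1:3, 12 points), HLA-B HiBit myoblasts were lysed for either Nano-Glo HiBiT luminescence or CellTiter Glo viability on paired plates.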
# Potency is the fitted concentration of half-maximal effect.
# Sequence of Cytochrome P450 2C9 (Homo sapiens) (P11712 whole entry, looked up): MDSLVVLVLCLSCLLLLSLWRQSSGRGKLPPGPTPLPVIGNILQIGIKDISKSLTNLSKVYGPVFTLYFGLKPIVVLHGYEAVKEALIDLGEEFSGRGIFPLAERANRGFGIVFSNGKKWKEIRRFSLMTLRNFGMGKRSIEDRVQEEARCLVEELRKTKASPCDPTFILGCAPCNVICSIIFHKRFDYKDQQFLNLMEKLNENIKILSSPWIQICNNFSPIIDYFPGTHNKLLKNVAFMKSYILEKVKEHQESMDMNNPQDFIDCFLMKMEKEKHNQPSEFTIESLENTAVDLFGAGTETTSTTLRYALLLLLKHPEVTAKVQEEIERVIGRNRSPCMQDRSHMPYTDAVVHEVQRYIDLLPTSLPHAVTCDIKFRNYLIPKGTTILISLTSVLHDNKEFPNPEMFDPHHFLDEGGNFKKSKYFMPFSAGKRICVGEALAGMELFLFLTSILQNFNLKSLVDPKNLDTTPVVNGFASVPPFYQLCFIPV
# Sequence of Catechol O-methyltransferase (Homo sapiens) (P21964 whole entry, looked up): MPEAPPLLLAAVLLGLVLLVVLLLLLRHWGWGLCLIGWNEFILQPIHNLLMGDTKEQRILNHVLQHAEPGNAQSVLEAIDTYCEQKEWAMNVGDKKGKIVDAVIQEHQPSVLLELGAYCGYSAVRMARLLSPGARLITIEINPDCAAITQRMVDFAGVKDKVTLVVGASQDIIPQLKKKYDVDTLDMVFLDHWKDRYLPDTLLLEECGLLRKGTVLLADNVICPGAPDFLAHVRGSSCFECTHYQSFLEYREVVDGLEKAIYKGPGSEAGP
# Sequence of Nicotinamide N-methyltransferase (Homo sapiens) (P40261 whole entry, looked up): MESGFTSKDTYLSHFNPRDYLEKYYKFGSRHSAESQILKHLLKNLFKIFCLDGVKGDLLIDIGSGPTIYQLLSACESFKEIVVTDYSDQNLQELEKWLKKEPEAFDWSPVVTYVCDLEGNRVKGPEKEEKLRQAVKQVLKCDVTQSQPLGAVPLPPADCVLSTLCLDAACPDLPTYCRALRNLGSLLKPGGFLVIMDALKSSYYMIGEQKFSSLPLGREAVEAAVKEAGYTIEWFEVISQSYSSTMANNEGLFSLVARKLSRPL
# Sequence of Phenylethanolamine N-methyltransferase (Homo sapiens) (P11086 whole entry, looked up): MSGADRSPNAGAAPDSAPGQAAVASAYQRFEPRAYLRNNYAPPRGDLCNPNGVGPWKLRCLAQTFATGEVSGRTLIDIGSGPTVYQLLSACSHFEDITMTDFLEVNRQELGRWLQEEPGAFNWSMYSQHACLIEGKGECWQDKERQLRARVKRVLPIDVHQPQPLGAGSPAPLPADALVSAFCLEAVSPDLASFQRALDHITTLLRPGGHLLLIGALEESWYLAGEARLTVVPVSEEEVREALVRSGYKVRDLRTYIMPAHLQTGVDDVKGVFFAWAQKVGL
# Sequence of Cytochrome P450 2D6 (Homo sapiens) (P10635 whole entry, looked up): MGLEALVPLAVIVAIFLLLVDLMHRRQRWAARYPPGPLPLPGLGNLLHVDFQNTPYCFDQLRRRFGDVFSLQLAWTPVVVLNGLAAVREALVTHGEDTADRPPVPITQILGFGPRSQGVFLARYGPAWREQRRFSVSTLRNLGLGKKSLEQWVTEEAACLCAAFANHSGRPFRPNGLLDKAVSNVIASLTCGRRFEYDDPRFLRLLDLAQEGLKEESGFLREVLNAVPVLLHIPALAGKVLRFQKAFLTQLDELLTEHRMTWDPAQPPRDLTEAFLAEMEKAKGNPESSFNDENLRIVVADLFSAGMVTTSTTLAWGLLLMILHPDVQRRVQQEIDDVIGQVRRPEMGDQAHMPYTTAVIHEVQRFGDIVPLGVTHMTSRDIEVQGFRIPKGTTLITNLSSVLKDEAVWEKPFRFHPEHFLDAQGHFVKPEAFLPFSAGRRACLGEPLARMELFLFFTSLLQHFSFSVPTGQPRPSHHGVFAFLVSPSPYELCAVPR
compound,measurement,setting,value
CC(=O)C1=C(O)C2c3c[nH]c4cccc(c34)CC2C(C)(C)N(C)C1=O (stereo not given),Potency,[1],9.2 µM (active)
same,max response,[2],-23.8% (inactive)
same,Potency,[3],inactive
same,Potency,[4],inactive
CC1CCC(n2c3cnccc3c3cnc(Nc4ccc5c(n4)CCN(C(=O)CO)C5)nc32)CC1 (stereo not given),Potency,[1],5.8 µM (active)
same,Potency,[5],inactive
same,"activity change, negative = inhibition",[6],-18.6% [at 8.44 µM] (inactive)
same,Potency,[7],inactive
same,max response,[2],-0.578% (inactive)
same,Potency,[3],inactive
CC(=O)N[C@@H](CC(=O)O)C(=O)N[C@@H](CCC(=O)O)C(=O)N[C@H](C(=O)N[C@@H](CC(=O)O)C(=O)Nc1ccc2c(C)cc(=O)oc2c1)C(C)C,Potency,[5],inactive
same,max response,[2],-44.8% (inactive)
CC(C)CCC[C@@H](C)[C@H]1CC[C@H]2[C@@H]3CC=C4C[C@@H](OC(=O)NCCN(C)C)CC[C@]4(C)[C@H]3CC[C@]12C,Potency,[5],inactive
same,max response,[2],-22.1% (inactive)
same,Potency,[8],inactive
same,Potency,[4],22.4 µM (active)
OCC(Cc1ccccc1)Nc1nc(Oc2ccc3c(c2)CCC3)nc2c1ncn2Cc1ccc(-c2ccccc2)cc1 (stereo not given),Potency,[2],18.4 µM (active)
same,Potency,[4],inactive
O=C(NNc1ccccc1)c1ccncc1,Potency,[1],inactive
same,Potency,[5],inactive
same,Potency,[6],inactive
same,max response,[2],-7.12% (inactive)
same,Potency,[3],inactive
COc1ccccc1NC(=O)Nc1ccc2ccccc2c1,max response,[2],-10% (inactive)
same,Potency,[8],inactive
same,Potency,[4],inactive
CC1CCN(C(c2ccc(F)cc2)c2ccc(C(C)C(=O)O)cc2-c2ccc(C(F)(F)F)cc2)CC1 (stereo not given),Potency,[5],1.58 µM (active)
same,Potency,[9],3.12 µM (active)
same,Potency,[10],6.58 µM (active)
same,activity,[11],4.19%
same,"activity change, negative = inhibition",[12],0%
same,activity,[13],-58.6%
same,activity,[14],4.79%
same,max response,[2],1.13% (inactive)
same,Potency,[3],inactive
same,Potency,[8],inactive
same,Potency,[4],inactive
C=C1C(=O)O[C@@H]2CC(C)=C([C@@H](C)CCCO)[C@@H](OC(=O)C(C)C)[C@H]12,activity,[11],-63.9%
same,"activity change, negative = inhibition",[12],0%
same,activity,[13],-0.804%
same,activity,[14],1.36%
same,max response,[15],-12.2% (inactive)
same,Potency,[3],inactive
COc1ccc(CNC(=O)Nc2ncc([N+](=O)[O-])s2)cc1,Potency,[1],23.1 µM (active)
same,Potency,[6],18.6 µM (active)
same,Potency,[16],7.56 µM (active)
same,max response,[2],3.95% (inactive)
same,Potency,[3],inactive
same,Potency,[4],inactive
Nc1ncnc2c1ncn2[C@@H]1O[C@H](CO)C[C@H]1O,Potency,[1],0.001 µM (active)
same,Potency,[5],inactive
same,Potency,[6],inactive
same,max response,[2],-125% (inactive)
Cc1cc2nc(NCCCO)n(CC(=O)c3cc(C(C)(C)C)c(O)c(C(C)(C)C)c3)c2cc1C,Potency,[1],18.4 µM (active)
same,Potency,[5],inactive
same,max response,[2],-19.8% (inactive)
same,Potency,[3],inactive
same,Potency,[8],inactive
C=C(C)C(=O)O[C@H]1[C@H]2C(=C)C(=O)O[C@@H]2C[C@@H](C)/C=C\C(=O)[C@](C)(O)[C@@H]1OC(C)=O,Potency,[5],inactive
same,Potency,[15],7.09 µM (active)
same,Potency,[3],8.91 µM (active)
same,Potency,[8],10 µM (active)
same,Potency,[4],11.2 µM (active)
C=C1[C@@H](C2=CC(=O)OC2)CC[C@@]2(O)[C@@H]1CC1[C@H]2CC[C@@H]2C[C@@H](O[C@H]3O[C@@H](C)[C@@H](O[C@@H]4O[C@H](CO[C@@H]5O[C@H](CO)[C@@H](O)[C@H](O)[C@H]5O)[C@@H](O)[C@H](O)[C@H]4O)[C@H](OC)[C@H]3O)CC[C@]12C (stereo not given in full),Potency,[5],inactive
same,outcome,[15],inactive
O=C(NC(NC(=S)Nc1ccc(F)c([N+](=O)[O-])c1)C(Cl)(Cl)Cl)C(c1ccccc1)c1ccccc1 (stereo not given),Potency,[5],inactive
same,max response,[2],-1.87% (inactive)
same,Potency,[3],inactive
same,Potency,[8],inactive
same,Potency,[4],inactive
O=C(c1ccc(F)c(F)c1Nc1ccc(I)cc1F)N1CC(O)(C2CCCCN2)C1 (stereo not given),Potency,[1],18.4 µM (active)
same,Potency,[2],23.1 µM (active)
same,Potency,[4],20 µM (active)
CN1CCN(C(=O)c2ccc(Nc3nccc(-c4cccs4)n3)cc2Cl)CC1,Potency,[1],18.4 µM (active)
same,Potency,[5],inactive
same,Potency,[7],21.3 µM (active)
same,Potency,[16],0.674 µM (active)
same,activity,[11],-2.55%
same,"activity change, negative = inhibition",[12],0%
same,activity,[13],-31.1%
same,activity,[14],-3.47%
same,max response,[2],-21.8% (inactive)
same,Potency,[3],inactive
same,Potency,[8],inactive
same,Potency,[4],inactive
C=CC(=O)Nc1cc(Nc2nccc(-c3cn(C)c4ccccc34)n2)c(OC)cc1N(C)CCN(C)C,Potency,[1],11.6 µM (active)
same,Potency,[5],inactive
same,Potency,[6],8.29 µM (active)
same,Potency,[7],23.9 µM (active)
same,Potency,[2],1.03 µM (active)
same,Potency,[8],25.1 µM (active)
same,Potency,[17]; HiBiT,24.9 µM (active)
Oc1ccc(Nc2nc(-c3ccc(Cl)cc3)cs2)cc1,Potency,[5],inactive
same,max response,[2],-8.45% (inactive)
same,Potency,[3],inactive
same,"activity change, negative = inhibition",[17]; HiBiT,-38.1% (inactive)
same,"activity change, negative = inhibition",[17]; Viability,7.19% (inactive)
COc1cccc(CNC(=O)Nc2nc(-c3ccncc3)cs2)c1,Potency,[7],0.601 µM (active)
same,Potency,[16],0.239 µM (active)
same,max response,[2],-7.04% (inactive)
same,Potency,[3],inactive
same,Potency,[8],inactive
same,Potency,[4],inactive
CC1(C)CC23[C@@H]4CC(=O)[C@@H]2COC(=O)[C@@H]3CC[C@H]41,Potency,[5],inactive
same,max response,[2],-1.08% (inactive)
same,Potency,[3],inactive
same,Potency,[8],inactive
CC(C)N(CCCNC(=O)Nc1ccc(C(C)(C)C)cc1)C[C@H]1O[C@@H](n2cc(Br)c3c(N)ncnc32)[C@H](O)[C@@H]1O,Potency,[5],inactive
same,Potency,[7],15.1 µM (active)
same,activity,[11],-65.3%
same,Potency,[12],21.5 µM (active)
same,activity,[13],-73.5%
same,activity,[14],-94.2%
same,max response,[2],-3.75% (inactive)
same,Potency,[4],inactive
